Among the data in PubChem BioAssay AID720641 (ICCB-Longwood Screening Facility, Harvard Medical School, 2013) are relative growth values, retold here.

A short description of this assay: S. aureus growth inhibition at 42 and 30 °C, primary screen, LtaS inhibitor project, RN4220, two temperatures (AID 720641). The conditions noted are these: OD600, 20 h, 42 °C, stronger effect = lower value.

The whole screen tested about 170,000 compounds, of which about 900 (0.53%) were called active.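 How the source made its calls: active means relative growth at most 50% at the other temperature and 20+ points below 30 °C, or under 10% at both; inactive means the rest, inconclusive results apart.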 Many of the other results were omitted from the sample, so actives are more common in it than they were.

`Cc1ccc(S(=O)(=O)N(C)c2ccc(OCC(=O)N3CCN(c4ncccn4)CC3)cc2)cc1`: the relative growth is 105% (inactive). Besides, for the setting “measured here: growth at 30 °C”, the relative growth was determined as 95.7%.

Turning to `COc1ccc(F)cc1C(O)CSCc1ccccc1` (stereo not given), the relative growth is 124% (inactive). The relative growth (measured here: growth at 30 °C) was 84.8%.

Regarding `CCSc1ncc(Cl)c(C(=O)Nc2cc(C)ccc2C)n1`, the relative growth is 108% (inactive). Moreover, the relative growth (measured here: growth at 30 °C) is 85.1%.

As to `CCn1c(CCl)nc2cc(C(=O)O)ccc21`, the relative growth was 119% (inactive). For the same compound, the relative growth (measured here: growth at 30 °C) turned out to be 82.3%.

As for `CNC(=O)C1CCN(S(=O)(=O)c2c(C)noc2/C=C/c2cccc(C)c2)CC1`, the relative growth is 107% (inactive). The relative growth (measured here: growth at 30 °C) is 81.4%.

Consider `Nc1nc(/C(=C/CC(=O)O)C(=O)N[C@@H]2C(=O)N3C(C(=O)O)=CCS[C@H]23)cs1`, for which the relative growth is -0.72% (active). Also, under “measured here: growth at 30 °C”, the relative growth was -0.64%.

Take `CC(C)(C)c1cc(Cl)c(O)c(NC(=O)c2cncc(Br)c2)c1`: the relative growth was 112% (inactive). Also, for the setting “measured here: growth at 30 °C”, the relative growth amounted to 87.7%.

As for `O=C(CSc1nc2ccsc2c(=O)n1Cc1ccccn1)Nc1nccs1`, the relative growth was 94% (inactive). Besides, for the setting “measured here: growth at 30 °C”, the relative growth turned out to be 87.2%.

With `CCOC(=O)CN1C(=O)S/C(=C\c2ccc(-c3ccc(Cl)cc3Cl)o2)C1=O`, the relative growth was 89.9% (inactive). In addition, the relative growth (measured here: growth at 30 °C) stood at 87%.

Turning to `Oc1c(Cl)cc(Cl)c(Cl)c1Cc1c(O)c(Cl)cc(Cl)c1Cl`, the relative growth was -0.02% (active). Moreover, the relative growth (measured here: growth at 30 °C) stood at -0.87%.

In the case of `CCOC(=O)c1cc2oc(C)cc2n1CCCN1C(=O)c2ccccc2C1=O`, the relative growth was -0.65% (active). Also, the relative growth (measured here: growth at 30 °C) is -0.53%.

Take `c1ccc(NC2CCCCC2)cc1`: the relative growth was 104% (inactive). Also, the relative growth (measured here: growth at 30 °C) amounted to 103%.

Consider `CCOC(=O)C1=C(C)Nc2[nH]c(=O)[nH]c(=O)c2C1c1ccccc1` (stereo not given), for which the relative growth was 94.1% (inactive). For the same compound, where the note is “measured here: growth at 30 °C”, the relative growth turned out to be 92.8%.

As for `COc1ccc(-c2nn(C)c3sc(C(=O)NCCN4CCN(c5ccccc5F)CC4)cc23)cc1OC`, the relative growth is 82.7% (inactive). Besides, where the note is “measured here: growth at 30 °C”, the relative growth came to 76.9%.

Consider `NC(=O)N/N=C1/C=C(c2ccccc2)C(O)(c2ccccc2)C1` (stereo not given), for which the relative growth was 109% (inactive). In addition, the relative growth (measured here: growth at 30 °C) is 91.3%.

`Cc1nc2ccccc2nc(C)c1=NOCC(=O)Nc1ccc(S(=O)(=O)N2CCOCC2)cc1`: the relative growth was 102% (inactive). In addition, the relative growth (measured here: growth at 30 °C) is 96.4%.

In the case of `CCOC(=O)c1oc2ccccc2c1N=Cc1c(O)n(CC)c(=S)n(CC)c1=O`, the relative growth was 99% (inactive). Also, the relative growth (measured here: growth at 30 °C) turned out to be 93.3%.

As for `C=CCNC(=O)c1ccc(S(=O)(=O)N(CC)c2ccccc2)cc1`, the relative growth was 99.8% (inactive). Moreover, the relative growth (measured here: growth at 30 °C) turned out to be 91%.

Turning to `CC(C)=CCOc1ccc2c3c(c(=O)oc2c1C)CCCC3`, the relative growth was 97.9% (inactive). Moreover, the relative growth (measured here: growth at 30 °C) turned out to be 97.1%.

In the case of `Cn1c(NC(=O)c2ccccc2)nc2ccccc21`, the relative growth was 9.06% (active). Also, for the setting “measured here: growth at 30 °C”, the relative growth was 0.29%.

For the compound `CC(C)(C)c1ccc(S(=O)(=O)N2CCN(C(=O)c3cc(-c4ccc(Br)cc4)n[nH]3)CC2)cc1`, the relative growth is 99.3% (inactive). In addition, the relative growth (measured here: growth at 30 °C) came out at 102%.

With `CC(C)NC(=O)CSc1ccccc1C(=O)Nc1ccc(-n2cnnn2)cc1`, the relative growth was 102% (inactive). Also, the relative growth (measured here: growth at 30 °C) stood at 89.2%.

On to `CC(=O)OCC(=O)CC12CC3CC(CC(C3)C1)C2`, for which the relative growth was 83.3% (inactive). Further, the relative growth (measured here: growth at 30 °C) is 93.7%.

In the case of `Cc1ccc(-n2c(C)ccc2C)cc1`, the relative growth is 97.4% (inactive). Further, the relative growth (measured here: growth at 30 °C) was 101%.

For the compound `CCC(CC)C(=O)N(c1ccc(OC)cc1OC)C1C=CS(=O)(=O)C1` (stereo not given), the relative growth is 99.8% (inactive). The relative growth (measured here: growth at 30 °C) is 90.8%.

For `COc1ccccc1NC(=O)Oc1ccc2ccncc2c1`, the relative growth is 105% (inactive). Further, the relative growth (measured here: growth at 30 °C) turned out to be 97.9%.

For the compound `O=C(O)CCCC(=O)Nc1cc(C(F)(F)F)cc(C(F)(F)F)c1`, the relative growth is 101% (inactive). For the same compound, the relative growth (measured here: growth at 30 °C) came out at 71.5%.

`O=S(=O)(NC1CCCC1)c1ccc(S(=O)(=O)N2CCN(c3ncccn3)CC2)cc1`: the relative growth was 100% (inactive). Besides, the relative growth (measured here: growth at 30 °C) came out at 79.4%.

With `CC(C)Oc1ccc(NC(=O)c2cc3ccccc3o2)cc1`, the relative growth was 87.3% (inactive). Further, where the note is “measured here: growth at 30 °C”, the relative growth was 89.7%.

As for `CC1CCCCN1S(=O)(=O)c1ccc(C(=O)Nc2nnc(-c3cccs3)o2)cc1` (stereo not given), the relative growth is 2.04% (active). For the setting “measured here: growth at 30 °C”, the relative growth was 1.82%.

With `Cc1ccc(NC(=O)c2nc(S(=O)(=O)Cc3cccc(C)c3)ncc2Cl)cc1`, the relative growth was 8.42% (active). The relative growth (measured here: growth at 30 °C) was determined as 21.7%.

As to `Cc1ccc(-c2nc3ccccn3c2Nc2c(C)cccc2C)o1`, the relative growth is 1.59% (active). The relative growth (measured here: growth at 30 °C) came to 1.66%.

As to `O=S(=O)(NCCC12CC3CC(CC(C3)C1)C2)c1cc(Cl)ccc1Cl`, the relative growth is 80.5% (inactive). Moreover, the relative growth (measured here: growth at 30 °C) was 66.9%.

On to `Cc1cc2oc(=O)cc(Cn3nnc(-c4ccc(F)cc4)n3)c2cc1C`, for which the relative growth was 84.4% (inactive). Besides, the relative growth (measured here: growth at 30 °C) amounted to 95.6%.

On to `CCOC(=O)c1c(NC(=O)C(F)(F)F)sc2c1CCCC2`, for which the relative growth is 101% (inactive). Besides, the relative growth (measured here: growth at 30 °C) was 93.2%.

Regarding `CCOC(=O)c1oc2nc(-c3ccccc3)cc(-c3ccco3)c2c1N`, the relative growth is 97.1% (inactive). Further, the relative growth (measured here: growth at 30 °C) was determined as 91.1%.

`CC(C)C(C(=O)O)n1c(=S)[nH]c2ccccc2c1=O` (stereo not given): the relative growth was 77.7% (inactive). In addition, where the note is “measured here: growth at 30 °C”, the relative growth came to 94.8%.

For the compound `CC1CC(C)CN(C(=O)C(C)n2sc3ccccc3c2=O)C1` (stereo not given), the relative growth was 120% (inactive). Further, the relative growth (measured here: growth at 30 °C) was found to be 95.8%.

For `CC(=O)N1CC=C(c2ccc(O)cc2)CC1`, the relative growth was 37.5% (inactive). Further, the relative growth (measured here: growth at 30 °C) was determined as 31.2%.

As to `CCOC(=O)Nc1sccc1C(N)=O`, the relative growth was 106% (inactive). Besides, the relative growth (measured here: growth at 30 °C) is 101%.

In the case of `COc1ccc(-c2csc3ncnc(NCCSCc4ccco4)c23)cc1`, the relative growth was 67.1% (inactive). For the same compound, where the note is “measured here: growth at 30 °C”, the relative growth was found to be 66.9%.

For the compound `COc1ccc(C(C(=O)NC2CCCC2)N(C(=O)c2ccn[nH]2)c2ccc(F)cc2)cc1OC` (stereo not given), the relative growth was 113% (inactive). For the same compound, the relative growth (measured here: growth at 30 °C) came to 89%.

In the case of `O=C(O)C1CCC(CNS(=O)(=O)c2ccc(Br)cc2)CC1` (stereo not given), the relative growth was 108% (inactive). The relative growth (measured here: growth at 30 °C) turned out to be 96.5%.

Turning to `COC(=O)CN1C(=O)CSc2ccc(S(=O)(=O)Nc3cc(C)ccc3C)cc21`, the relative growth is 112% (inactive). The relative growth (measured here: growth at 30 °C) stood at 94%.

As to `Cc1cc(SCc2ccc(F)cc2)c(C)cc1Cl`, the relative growth was 105% (inactive). Besides, for the setting “measured here: growth at 30 °C”, the relative growth was 102%.
